According to PubChem BioAssay:
Activity calls are given as the source filed them.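 The calls were made as follows: active = fluorescence slope higher than the sample average by over 3 SD (cut at about -0.22 in these data, passing the limit was not always enough); inactive = the rest.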

The molecules below were run against Voltage-gated potassium channel subunit beta-2 (Rattus norvegicus) (UniProt P62483) (assay: KvBeta enzyme negative modulators, primary screen, biochemical, NADPH fluorescence (AID 622;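 also: slope of raw intensity against log time taken from 70 to 1610 s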)). Settings: recombinant KvBeta, 4-cyanobenzaldehyde reduction, at 10 µM, active compounds read high.
Chain of Voltage-gated potassium channel subunit beta-2 (Rattus norvegicus) (P62483 whole entry, looked up): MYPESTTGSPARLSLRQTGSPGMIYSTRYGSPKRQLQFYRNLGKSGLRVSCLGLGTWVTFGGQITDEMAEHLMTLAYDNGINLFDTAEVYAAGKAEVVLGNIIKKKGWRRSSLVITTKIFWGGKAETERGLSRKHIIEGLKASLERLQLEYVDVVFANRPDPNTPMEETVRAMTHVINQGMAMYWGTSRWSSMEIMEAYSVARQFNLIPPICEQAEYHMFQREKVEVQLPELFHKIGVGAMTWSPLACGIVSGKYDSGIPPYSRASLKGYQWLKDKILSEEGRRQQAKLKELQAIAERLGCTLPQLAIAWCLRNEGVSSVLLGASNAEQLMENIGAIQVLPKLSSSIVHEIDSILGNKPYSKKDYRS
`CCCCOc1ccc(-c2nnn(C(C)(C)C(=O)OC)n2)cc1` was tested, and the fluorescence slope was -0.502 (inactive). For `O=c1c2nnn(Cc3ccc(Cl)cc3)c2ncn1Cc1ccc(F)cc1`, the fluorescence slope was -0.539 (inactive). In the case of `COc1cc(C2C(C#N)=C(N)OC3=C2C(=O)CC(C)(C)C3)ccc1OC(=O)N1CCOCC1` (stereo not given), the fluorescence slope is reported as -0.511 (inactive). With `CCOC(=O)c1[nH]c(C)c(C(=O)Nc2ccc(C)cc2C)c1C` the fluorescence slope was -0.585 (inactive). In the case of `Cn1cccc1Cc1nnc(SCC(N)=O)n1-c1ccc(F)cc1`, the fluorescence slope is reported as -0.569 (inactive). `COc1cccc(OCCn2ccnc2)c1` was tested, and the fluorescence slope was -0.422 (inactive). With `COc1ccc(CCNC(=O)c2cc(C(C)C)on2)cc1OC` the fluorescence slope was -0.567 (inactive). In the case of `CC(CN1CCCCC1)OC(=O)c1ccc2c(c1)OCO2` (stereo not given), the fluorescence slope is reported as -0.586 (inactive). `COc1ccc(NC(=O)c2oc3ccc(S(=O)(=O)N4CCC5(CC4)OCCO5)cc3c2C)cc1` was tested, and the fluorescence slope was -0.447 (inactive). For `CC1CCc2c(sc3c2C2=NS(=O)(=O)CCN2C=N3)C1` (stereo not given), the fluorescence slope was -0.582 (inactive). With `COc1ccc(/C=N/n2cnnc2SCc2ccc(OC)cc2)cc1` the fluorescence slope was -0.348 (inactive). `CCn1c(CCNC(=O)c2cccs2)nnc1SCC(=O)c1ccc(OC)cc1` was tested, and the fluorescence slope was -0.398 (inactive). `Cc1ccc2c(c1)C(N1CCCC1=O)CC(c1ccco1)N2` (stereo not given) was tested, and the fluorescence slope was -0.407 (inactive). For `Cc1sc2nc(SCC(=O)Nc3c(C)n(C)n(-c4ccccc4)c3=O)n(C)c(=O)c2c1C`, the fluorescence slope was -0.376 (inactive). `COCCN(CCOC)C(=O)c1sc2nc(-c3ccccc3)cn2c1C` was tested, and the fluorescence slope was -0.39 (inactive). `CCc1ccccc1NC(=O)C(CC)Sc1nc2cc3c(cc2c(=O)n1Cc1ccco1)OCO3` (stereo not given) was tested, and the fluorescence slope was -0.494 (inactive). In the case of `CCc1c(C(=O)Nc2ncn(Cc3cccc(C)c3)n2)csc1C`, the fluorescence slope is reported as -0.343 (inactive). With `CCC(=O)N1CCN(c2nc(-c3ccccc3)c3c(c2C#N)CCCC3)CC1` the fluorescence slope was -0.317 (inactive). `COc1ccc(S(=O)(=O)N(C)CC(=O)N2CCCCC2)cc1Cl` was tested, and the fluorescence slope was -0.492 (inactive). `CN(CC(=O)N1CCCCC1)S(=O)(=O)c1cccc2cccnc12` was tested, and the fluorescence slope was -0.531 (inactive). `CS(=O)(=O)N(CC(=O)Nc1cccc(F)c1)Cc1ccccc1` was tested, and the fluorescence slope was -0.467 (inactive). In the case of `O=S(=O)(c1cccc(S(=O)(=O)N2CCC(N3CCCCC3)CC2)c1)N1CCOCC1`, the fluorescence slope is reported as -0.469 (inactive). For `Cc1ccc(-c2nc3cc(N)ccc3o2)cc1`, the fluorescence slope was -0.0326 (active). `COc1ccc(OC)c(C(=O)CSc2nc3ncccc3[nH]2)c1` was tested, and the fluorescence slope was -0.488 (inactive). `O=C1c2ccccc2C(Nc2ccc3c(c2)OCO3)N1Cc1ccc2c(c1)OCO2` (stereo not given) was tested, and the fluorescence slope was -0.398 (inactive). With `COc1ccc(-c2nc(C)c(C(C)=O)n2O)cc1OC` the fluorescence slope was -0.355 (inactive). `CCOc1ccc(N(CC(=O)Nc2ccc(F)c(F)c2)S(=O)(=O)c2c(C)noc2C)cc1` was tested, and the fluorescence slope was -0.521 (inactive). For `CC(=O)Nc1ccc(NS(=O)(=O)c2ccc(Cl)c(C(=O)O)c2)cc1`, the fluorescence slope was -0.42 (inactive). With `CC(=O)c1cccc(NC(=O)CCNS(=O)(=O)c2cccc3nsnc23)c1` the fluorescence slope was -0.539 (inactive). For `CCOc1ccccc1-n1nnnc1SCC(=O)Nc1cc2oc3ccccc3c2cc1OC`, the fluorescence slope was -0.568 (inactive). `COc1cccc(NC(=O)CSc2nnc(Cc3cccn3C)n2-c2ccc(F)cc2)c1` was tested, and the fluorescence slope was -0.594 (inactive). For `CCN1CCN(c2nc(C)nc3c2sc(=S)n3C)CC1`, the fluorescence slope was -0.587 (inactive). For `CCCc1[nH]nc2c1C(c1cn[nH]c1-c1ccc(F)cc1)C(C#N)=C(N)O2` (stereo not given), the fluorescence slope was -0.38 (inactive). `COC(=O)c1sc(N)c(C(=O)OC)c1COC(=O)C1CC(=O)N(Cc2ccco2)C1` (stereo not given) was tested, and the fluorescence slope was -0.265 (inactive). With `COC(=O)CCC(NC(=O)c1cc(-c2ccc3c(c2)OCCO3)oc1C)C(=O)OC` (stereo not given) the fluorescence slope was -0.48 (inactive). With `CSc1cccc(NC(=O)CN(C)S(=O)(=O)c2ccccc2)c1` the fluorescence slope was -0.406 (inactive). In the case of `CC(C)c1nnc(NC(=O)Cc2cccs2)s1`, the fluorescence slope is reported as -0.513 (inactive). With `COc1ccc(NC(=O)CSc2nc3c(c(=O)n2-c2ccc(F)cc2)SCC3)c(OC)c1` the fluorescence slope was -0.474 (inactive). `CC(C)(CO)NC(=O)CCCOc1ccc(Cl)cc1Cl` was tested, and the fluorescence slope was -0.431 (inactive). In the case of `Cc1cc(C)n(-c2ccc(N3CCOCC3)nn2)n1`, the fluorescence slope is reported as -0.4 (inactive).
